# Shown are actives, neighbours in structure and some others; about 4.6% of the full set was active somewhere.
# FAS-TE inh – FAS thioesterase (human) inhibition | P49327 | recombinant FAS-TE, OMFH fluorogenic substrate, fluorescence endpoint | inhibition, % at 15 µM | actives 0.67% (n = 360,000) | AID 602261;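 active = compounds whose normalised, plate-corrected inhibition of enzyme fluorescence in the single-dose primary screen is 50% or more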;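 also: 0% = DMSO with enzyme and 100% = substrate without enzyme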
# ADAM17 inh – inhibits human ADAM17; recombinant ADAM17, EDANS/DABCYL FRET peptide cleavage; actives 0.83% (n = 370,000); inhibition, % at 6.95 µM; P78536;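 active = inhibition above the mean of compounds lying between control limits plus 3 SD, set per campaign, cut at about 8.5% in these data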;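 also: 0% = DMSO-only wells as the low control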
# NR3A LBD binder – NR3A (human) ligand-binding domain modulation; actives 2.5% (n = 340,000); NR3A LBD differential scanning fluorimetry, Tm shift; 0% = protein alone, 100% = glycine-bound protein; Tm shift relative to glycine control, % at 25 µM;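 active = melting temperature shift of at least 10% of the positive control shift, at one fixed dose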
# proKLK7 act – proKLK7 (human) activation, primary screen; actives 0.9% (n = 370,000); purified proKLK7, EDANS-DABCYL substrate fluorescence; 100% is mature enzyme control, 0% vehicle; P49862; activation, % at 7 µM;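 active = activation above the mean of all tested compounds plus 3 SD, computed per campaign excluding outliers beyond control limits, cut at about 13% in these data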
# ADAM10 inh – ADAM10 inhibition, QFRET primary screen; actives 0.62% (n = 370,000); recombinant ADAM10, EDANS/DABCYL FRET peptide cleavage, 3 h; O14672; inhibition, % at 7 µM;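 active = inhibition above a per-campaign cutoff equal to the mean of compounds falling between control-based bounds plus 3 SD, cut at about 20% in these data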;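 also: 0% = DMSO wells while the 100% control is not disclosed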
# KLK7 act conf – proKLK7 activation, confirmation. actives 68% (n = 3,200). shares compounds with proKLK7 act. activation, % at 7 µM. AID 686949. purified proKLK7, EDANS-DABCYL substrate fluorescence; scaled: vehicle 0, mature enzyme 100;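 active = activation, as change over the incubation, above the mean of all tested compounds plus 3 SD, cut at about 13% in these data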
# EDANS-DABCYL int – optically interferes with EDANS-DABCYL signal, flagging KLK7 hits; shares compounds with proKLK7 act; EDANS-DABCYL substrate fluorescence interference, no enzyme, 4 h; solvent 0%, active enzyme control 100%; activation, % at 7 µM; actives 80% (n = 3,200); AID 686952;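 active = activation above the all-compound mean plus 3 SD, ignoring values outside control-based bounds, cut at about 4.8% in these data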;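 also: value is the 4 h activation minus the activation read at time zero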
# EDANS interf – optically interferes with EDANS-DABCYL fluorescence, kallikrein-7 activator counter-screen. shares compounds with proKLK7 act. EDANS-DABCYL peptide fluorescence interference, no enzyme. EC50, µM. actives 20% (n = 250). AID 720493;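 active = compounds that raise the fluorescence signal in this interference counterscreen, with EC50 at or below 10 µM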;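 also: intact quenched peptide substrate alone read at 355 nm excitation and 520 nm emission; signal is fluorescence gain from T0 to T4 after four hours at room temperature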
# Starred values were filed as active, the others as inactive; i = inactive; · = no result shown.
SMILES,FAS-TE inh,ADAM17 inh,NR3A LBD binder,proKLK7 act,ADAM10 inh,KLK7 act conf,EDANS-DABCYL int,others
COC(=O)c1ccc(S(=O)(=O)N2CCC(NC(=O)COc3ccc(F)cc3)CC2)cc1,·,-3,·,0,-8,·,·,
CCc1cc2c(=O)c(-c3nc4ccccc4n3C)c(C)oc2cc1OC(C)=O,-1,-30,0,38*,-77,69*,66*,
CCc1c(C)nc(SCC(=O)CC(=O)OC(C)C)c(C#N)c1C,30,-22,0,48*,-86,26*,24*,
Cc1cc(C)cc(N2CCCn3c2nc2c3c(=O)n(CC(=O)OCc3ccccc3)c(=O)n2C)c1,22,·,1,·,·,·,·,
Cc1nc2cc(C(=O)N3CCN(C(=O)C(Cl)Cl)CC3)ccc2n1C1CCCC1,·,-2,·,0,-15,·,·,
Oc1[nH]c2ccccc2c1N=Nc1ccc(C(F)(F)F)cn1,2,-2,0,0,-6,·,·,
COc1ccc(Cl)cc1NC(=O)CN(C)S(=O)(=O)c1cccs1,8,2,3,1,-2,·,·,
O=C(N/N=C/c1ccc2c(c1)OCO2)c1ccc2c(c1)OCCO2,-8,-3,3,1,-8,·,·,
CC(C)C(=O)N1CC[C@H]2[C@H](CCCN2Cc2cc(F)cc(F)c2)C1,·,-1,·,0,-3,·,·,
O=C1NC(c2ccccc2Cl)Nc2ccccc21 (stereo not given),-6,-356,0,19*,i,47*,50*,
CCOC(=O)[C@]12CCCC=C1N(Cc1ccc(OC)cc1)C(=O)[C@@H]2CC(=O)NCc1cccc(C(F)(F)F)c1,·,6,·,0,16,·,·,
CCN1CCCCC(NC(=O)c2ccccc2OC)C1=O (stereo not given),·,-8,·,0,-13,·,·,
CC(C)NCC(O)c1ccc(O)c(O)c1 (stereo not given),-10,-10,-2,35*,-13,46*,51*,
COC(=O)c1cc(C(c2ccccc2O)C2CCC(C)(C)O2)n2ccccc12 (stereo not given),·,-46,·,36*,-190,-36,-37,
COc1ccc2ccc3cccc[n+]3c2c1,-2,-500,0,21*,i,18*,19*,
COc1cc(C(=O)Nc2cccc(-c3cn4cccnc4n3)c2)cc(OC)c1OC,-2,i,1,30*,i,-9,-11,
O=[N+]([O-])c1ccc(O)c(C=Nc2ccc3nc(-c4ccccc4)[nH]c3c2)c1,-7,i,0,65*,i,57*,63*,
CCN1C(=O)N(C(C)=O)[C@H]2C[C@H](C(=O)N3CCCC3)[C@H](C)[C@H](c3ccccc3)C[C@H]21,·,-3,·,0,-14,·,·,
O=c1[nH]cnc2nc(-c3ccccc3)c(-c3ccccc3)nc12,-1,-387,-1,29*,i,29*,30*,
C=CCN(C(=O)c1ccc2c(c1)nnn2C)c1ccccc1,-6,1,0,0,0,·,·,
CCc1nn(CC(=O)NCCN2CCN(C)CC2)c(=O)c2cc3c(OC)cccc3n12,-2,i,5,34*,i,27*,34*,
Cc1oc2cc(O)ccc2c(=O)c1N1C(=O)c2ccccc2C1=O,-5,-261,-1,344*,i,298*,301*,
N=c1c(C(=O)NCCc2ccccc2)cc2c(=O)n3ccccc3nc2n1CCCN1CCOCC1,-3,i,-1,29*,i,8,7.7*,
COCC(=O)N[C@H]1C[C@@H]2O[C@@H](CO)CC[C@@H]2O[C@@H]1CCc1ccc(-c2ccccc2)cc1,·,-4,·,0,-4,·,·,
CCOC(=O)c1nn(-c2ccc3ccccc3c2)cc1O,2,-7,-6,0,-12,·,·,
SMILES,FAS-TE inh,ADAM17 inh,NR3A LBD binder,proKLK7 act,ADAM10 inh,KLK7 act conf,EDANS-DABCYL int,others
O=C(NC(=S)NCc1ccccc1)c1ccccc1F,17,-3,3,0,-9,·,·,
CC1(C)CC(=O)c2cc(OCC(=O)NCCN3CCCc4ccccc43)ccc2O1,-4,-158,1,18*,-472,43*,39*,
O=C(O)c1ccc(N/N=C/c2ccc(C(F)(F)F)cc2)cc1,14,-1,-4,0,-9,·,·,
COC(=O)c1cc(N2CCN(C)CC2)nc2ccccc12,-29,-101,0,61*,-269,15*,13*,
COC(=O)C1=C(C)N(C)C(=NCc2ccccc2)NC1c1ccccc1 (stereo not given),·,-4,·,0,-4,·,·,
CN(c1cccnc1)c1ccc(NC(=O)Cc2c[nH]c3ccccc23)cc1-c1ccc(F)c(F)c1,·,-3,·,0,-7,·,·,
COc1ccc(OC)c(/C=C/C(=O)OCC(=O)N2C(C)CCCC2C)c1 (stereo not given),2,-52,6,13*,-204,13*,15*,
Cc1ccc(NC(=O)COC(=O)c2sccc2C)cc1S(=O)(=O)N1CCOCC1,10,5,-22,0,8,·,·,
COc1ccc(C2C=C(c3ccccc3)Nc3ncnn32)cc1 (stereo not given),-2,-415,-1,52*,i,71*,74*,
CC(=O)c1ccc(-c2cc(C(C)=O)c3n(c2=O)CCC3)cc1,·,-459,·,44*,i,61*,74*,
CCOC(=O)c1cc(-c2cc3ccccc3o2)nc2c1c(=O)[nH]c(=O)n2CCOC,1,-269,-4,19*,i,-447,-484,
O=C(OC12CCCN(C1)/C(=C/c1cccc(Cl)c1)C2)c1ccc(F)cc1 (stereo not given),·,4,·,0,2,·,·,
Cc1cccn2c(=O)c3cc(C(=O)N4CCN(C(=O)c5ccco5)CC4)n(C)c3nc12,0,-352,0,20*,i,23*,35*,
Cc1nc2sc(C(=O)NCc3nccs3)c(N)c2c(C)c1Cl,·,-6,·,84*,-26,63*,68*,
Cc1cccn2c(=O)c3cc(C(=O)NCC4CCCO4)c(=N)n(C4CCCCC4)c3nc12 (stereo not given),-5,i,-4,25*,i,-53,-59,
CCOC(=O)C1CCN(c2cc3c(cc2NC(=O)c2ccccc2)n(C)c(=O)n3C)CC1,4,-10,4,20*,-39,12,12*,
Cc1cc(-c2ccccc2)[nH]c(=O)c1C#N,1,-30,-1,-14,-86,·,·,

# From PubChem BioAssay
